Assay outcomes from PubChem BioAssay.
Rows were chosen to be rich in hits. Some 3.3% of all compounds tested hit in one or more screens of this group.
Bead autofluor: flagged as autofluorescent in microsphere protease counterscreen; compound autofluorescence counterscreen, microsphere flow cytometry; active compounds read high; fluorescence intensity (test concentration not listed); 3.1% of 360,000 active; in the data active means fluorescence intensity above about 16000; inconclusive means no clear call, values can overlap the other calls
BoNT-F LC inh: inhibitors of Botulinum neurotoxin F light chain protease | AID 588497 | Multiplex microsphere protease cleavage assay, flow cytometry | inhibition, % at 10 µM | 0.22% of 360,000 active; in the data active means inhibition above about 35%, passing the limit was not always enough; inconclusive means no clear call, values can overlap the other calls; further: plate controls were buffer without enzyme for full effect and enzyme alone for no effect
MazEF act: MazEF (E. coli) toxin RNase activation. P0AE70. 0.32% of 350,000 active. activation, % at 20 µM. AID 504720. FAM/BHQ RNA-DNA oligo cleavage fluorescence, 5 h; in the data active means activation above about 50%
Anthrax LF inh2: inhibitors of Bacillus anthracis lethal factor protease. multiplex microsphere protease cleavage assay, LF. 0.12% of 360,000 active. inhibition, % at 10 µM; further: plate controls were buffer without enzyme for full effect and enzyme alone for no effect
SSB-PriA inh: blocks PriA binding to SSB C-terminal tail; AlphaScreen SSBct-PriA binding, biotinylated peptide; inhibition, % at 33 µM; 0.6% of 430,000 active; in the data active means inhibition mostly above about 37%, no sharp cut-off; inactive means mostly below about 20%;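 further: plate controls were negative control peptide for no effect and reference peptide for full effect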
BoNT A protease: blocks Botulinum neurotoxin A light chain protease. 0.17% of 360,000 active. multiplex microsphere protease substrate cleavage, flow cytometry. inhibition, % at 10 µM; further: plate controls were buffer without enzyme for full effect and enzyme alone for no effect
An asterisk follows results filed as active; ? = inconclusive; . = no result given. Unless noted, no stated cut-off is given here; in the data, active means inhibition above about 30%; inconclusive means no clear call, values can overlap the other calls; inactive means below that.

SMILES	Bead autofluor	BoNT-F LC inh	MazEF act	Anthrax LF inh2	SSB-PriA inh	BoNT A protease
CS(=O)(=O)N(Cc1ccccc1)c1ccc(C(=O)NCc2cccnc2)cc1	4213	0.0	2.3	-0.7	-7.8	-0.5
Cc1cccn2cc(-c3ccccc3NC(=O)[C@H]3CC(=O)N(c4cccc(F)c4)C3)nc12	.	.	.	.	-8.0	.
CCCC(=O)Nc1cc(-c2nn(C)c(=O)c3ccccc23)ccc1N1CCCCC1	16901*	-1.3	7.1	-2.8	-14.7	-2.1
Cc1ccc(NC(=S)NN=Cc2c(C)[nH]c3ccccc23)cc1	.	.	.	.	6.5	.
Cc1nnc(SCC(=O)N2CCN(S(=O)(=O)c3ccc(Cl)cc3)CC2)[nH]c1=O	3310	6.8	-2.8	-0.5	-17.0	0.1
Cc1cc(C(C)(C)C)cc(S(=O)(=O)Nc2cccc(C(=O)O)c2)c1C	20337*	4.8	-1.6	-10.4	-24.0	3.8
COc1ccc(C2=Nn3c(nnc3C3CCCCC3)SC2)cc1OC	24718*	-5.5	3.6	-1.9	-2.1	-3.0
Cc1ccc(NC(=O)Cn2cnc3sc(C(=O)NCc4ccco4)c(C)c3c2=O)cc1Cl	21778*	3.7	-9.0	-5.6	-9.8	3.6
O=C(CNC(=O)c1ccc(S(=O)(=O)N2CCOCC2)cc1)N/N=C\c1c(F)cccc1Cl	.	.	.	.	5.0	.
COc1ccc(C(=O)NCc2cccnc2)cc1OC	22834*	-2.1	0.8	-0.4	-16.2	0.6
O=[N+]([O-])c1ccccc1Oc1cnc2ccccc2n1	1958	-1.5	1.4	-1.8	-8.6	0.2
COc1ccc(S(=O)(=O)CC(=O)N(CCCN(C)C)c2nc3c(Cl)cccc3s2)cc1	.	.	.	.	-8.0	.
Cc1ccc([N+](=O)[O-])cc1NC=CC(=O)c1ccco1	.	.	.	.	2.8	.
COc1ccc(OC)c2sc(N(CCN3CCOCC3)C(=O)c3ccc4c(c3)CCCC4)nc12	.	.	.	.	41.0*	.
Cc1ccc(-c2nn(C)c(=O)c3ccccc23)cc1S(=O)(=O)N1CCOCC1	25828*	-13.3	-3.3	-7.3	-14.1	-10.6
CO[C@@H](CNC(=O)Nc1ccc2c(c1)OCO2)c1cccc(F)c1	.	.	.	.	-5.0	.
O=C(NCc1ccccc1Cl)C(=O)NCC(c1ccco1)N1CCN(c2ccccc2)CC1 (centres undefined)	.	.	.	.	-13.0	.
O=C(CN1C(=O)CCOc2ccccc21)Nc1nc(-c2ccccn2)cs1	.	.	.	.	93.0*	.
CCOC(=O)CSc1nnc(CSc2nc(C)cc(C)n2)n1Cc1ccco1	4460	2.5	74.0*	-1.7	-7.1	-0.3
O=C(Nc1cc(Cl)cc(Cl)c1)C(NCCO)c1ccccc1 (centres undefined)	22640*	-0.1	9.9	-1.0	-6.6	1.7
Nc1ccc2oc3ccccc3c2c1	7346	-12.2	8.6	-8.3	6.4	-1.5
O=C(Nc1ccc2c(c1)CCC2)c1cnccn1	20322*	0.6	4.3	-1.6	-7.3	2.2
Cc1ccc(-c2noc(C3CCCN(C(=O)c4ccc(F)cc4F)C3)n2)cc1 (centres undefined)	11435	-5.3	-8.0	-2.7	-20.9	-0.5
O=C1c2cccc3cccc(c23)C(=O)N1CCCCCc1nnc(Nc2ccc(S(=O)(=O)O)cc2)s1	.	.	.	.	11.0	.
O=S(=O)(c1ccc(-c2cn3ccccc3n2)cc1)N1CCOCC1	22528*	-10.4	1.4	1.2	-21.6	-8.7
SMILES	Bead autofluor	BoNT-F LC inh	MazEF act	Anthrax LF inh2	SSB-PriA inh	BoNT A protease
O=C1C(=O)N(CCCn2ccnc2)C(c2cccnc2)/C1=C(/O)c1ccc(F)cc1 (centres undefined)	23173*	-1.3	-2.9	2.1	.	0.1
COc1ccc(CC(=O)N2CCC(Oc3ncccc3C#N)CC2)cc1OC	.	.	.	.	-6.0	.
CCCNC(=S)Nc1ccc(Oc2ccccc2)cc1	20489*	-3.1	-2.3	-2.3	-9.0	-0.2
Cc1cc(C(=O)NC2CCN(c3cc(C)[nH]n3)CC2)n[nH]1	.	.	.	.	-7.0	.
CC1=C(SCCC#N)S/C(=C2\SC(C)=C(SCCC#N)S2)S1	5582	-7.2	5.2	-10.5	54.1*	5.4
CC12CCC(C(=O)N(CCC(=O)N=Nc3c(O)[nH]c4ccccc34)C1=O)C2(C)C (centres undefined)	.	.	.	.	16.0	.
CC(C)n1nccc1NC(=O)CN	.	.	.	.	-9.0	.
O=C(O)c1ccccc1C(=O)N1CCN(c2cccc(Cl)c2)CC1	3671	-32.4	7.8	-4.9	-6.8	-2.6
O=c1cc(C(F)(F)F)nc2n1CCCN2	.	.	.	.	-19.0	.
CCN(CC)c1ccc(C=NNc2ccc([N+](=O)[O-])cn2)cc1	5173	16.0	75.5*	1.5	0.2	1.6
CC(C)C(c1nnnn1C1CCCC1)N(C)C1CCCCC1 (centres undefined)	20923*	-3.6	-3.1	-0.2	-2.9	?
O=c1[nH]c(=S)c2c(n1Cc1cccs1)CCCC2	.	.	.	.	-1.0	.
O=C1/C(=C/c2cccc([N+](=O)[O-])c2)CC/C1=C\c1cccc([N+](=O)[O-])c1	.	.	.	.	-20.0	.
COc1ccccc1CNC(=O)c1cnccn1	17158*	-3.9	-0.6	-5.8	-6.5	-2.7
O=C(/C=C/c1cccc(Cl)c1)NCc1cccs1	21424*	-8.8	-6.9	0.4	-17.2	-5.7
Cc1ccc(O)c(N=Nc2ccc(S(=O)(=O)N3CCCC3)cc2)c1	3562	-1.1	8.7	2.6	22.4	0.6
O=C1CCOc2cc(OCc3ccccc3)ccc21	21171*	-5.8	-2.7	1.1	-36.1	-4.0
Cc1ccc(CNC(=O)C2CCC(=O)N2CCc2ccccc2)cc1 (centres undefined)	20485*	0.7	-3.2	-8.4	-6.2	0.4
CCCN1CCCc2cc(CCNC(=O)C(=O)NCc3cccs3)ccc21	.	.	.	.	22.0	.
CCOC(=O)c1ccccc1NC(=O)Cn1c(C)cc(C)c(-c2nc(-c3ccccc3)no2)c1=O	.	.	.	.	-1.0	.
Cc1ccc(C(=O)Oc2coc(CSc3nnc(NC(=O)C4CC4)s3)cc2=O)cc1	2590	-0.1	11.4	-1.0	-26.3	30.0*
CC(O)(CNC(=O)CSc1ccc(F)cc1)Cc1ccco1 (centres undefined)	.	.	.	.	-2.0	.
Cc1cc(N)nc(NCCc2ccc(S(N)(=O)=O)cc2)n1	.	.	.	.	-9.0	.
Cn1nc(C(=O)NCc2ccccc2)c2ccccc2c1=O	3811	-1.9	2.3	2.1	-13.2	-0.1
CCS(=O)(=O)Nc1ccc2c(c1)N(C)C(=O)C(C)(C)CO2	.	.	.	.	-19.0	.
Cc1ccc(SCCCC(=O)Nc2nnc(-c3cc(C)n(C)n3)o2)cc1	.	.	.	.	-13.0	.
CCCc1cc(=O)[nH]c(-n2nc(C)cc2NC(=O)C(=O)OCC)n1	.	.	.	.	4.0	.
